Test results taken from PubChem BioAssay.
For some assays here: Potency and affinity values are given separately. Calls of active or inactive are those of the source. Unless noted, no rule for the calls is given here.

Legend:
[1] = antimalarial activity against Dd2 strain (AID 2302;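 active = growth inhibition above 50% at the single 2 µM test dose, taken to imply half-maximal potency below 2 µM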;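 also: 0% = DMSO untreated growth and 100% = chloroquine plus artemisinin killed control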); details: P. falciparum Dd2 in RBCs, LDH growth readout, 72 h; at 2 µM; stronger effect = higher value
[2] = human hepatoma cell viability loss – ATP luminescence, cytotoxicity control for P. falciparum antimalarial project, primary screen (AID 2303;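 active = inhibition above 50%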;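 also: 0% = DMSO wells and 100% = digitonin-killed cells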); details: HepG2 viability, 24-48 h, at 10 µM, stronger effect = higher value
[3] = molecular target: L-lactate dehydrogenase (Plasmodium falciparum (isolate CDC / Honduras)) (UniProt Q27743); assay: PfLDH activity inhibition – cell lysate, 3D7 strain, counter-screen for P. falciparum growth inhibition project (AID 2304);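 also: 0% = vehicle and 100% = reference inhibitor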; details: P. falciparum 3D7 crude extract, LDH APAD/NBT absorbance; at 2 µM; stronger effect = higher value
[4] = inhibition of 3D7 malaria parasite growth – strain 3D7 (AID 2306);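 also: 0% = DMSO wells and 100% = chloroquine plus artemisinin control wells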; details: P. falciparum 3D7 erythrocytic growth, LDH absorbance, 72 h; at 2 µM; stronger effect = higher value
[5] = molecular target: Calcium-dependent protein kinase 1 (Plasmodium falciparum (isolate 3D7)) (UniProt P62344); assay: PfCDPK1 kinase inhibitors, biochemical, TCAMS library (AID 1159585; cut-off not given, nearly all actives have IC50 up to about 0.98 µM;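 also: inhibitors leave more ATP so luminescence rises with inhibition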); details: recombinant PfCDPK1, Kinase-Glo ATP depletion luminescence
[6] = molecular target: Plasmodium falciparum protein kinase 6 (PK6, PF3D7_1337100) (UniProt Q8IDW1); assay: PfPK6 kinase inhibitors, biochemical, TCAMS library (AID 1159586); details: recombinant PfPK6, Kinase-Glo ATP depletion luminescence
[7] = molecular target: Protein kinase 7 (PK7), Plasmodium falciparum 3D7 (PF3D7_0213400) (UniProt Q7YTF7); assay: inhibition of Plasmodium PK7 catalytic activity – biochemical, TCAMS antimalarial set, Kinase-Glo luminescence (AID 1159587); details: recombinant PfPK7, Kinase-Glo ATP depletion luminescence
[8] = molecular target: Calcium-dependent protein kinase 4 (Plasmodium falciparum (isolate 3D7)) (UniProt Q8IBS5); assay: PfCDPK4 kinase inhibitors, biochemical, TCAMS library (AID 1159588; cut-off not given, nearly all actives have IC50 up to about 0.91 µM); details: recombinant PfCDPK4, Kinase-Glo ATP depletion luminescence
Calcium-dependent protein kinase 4 (Plasmodium falciparum (isolate 3D7)), sequence (Q8IBS5 whole entry, looked up): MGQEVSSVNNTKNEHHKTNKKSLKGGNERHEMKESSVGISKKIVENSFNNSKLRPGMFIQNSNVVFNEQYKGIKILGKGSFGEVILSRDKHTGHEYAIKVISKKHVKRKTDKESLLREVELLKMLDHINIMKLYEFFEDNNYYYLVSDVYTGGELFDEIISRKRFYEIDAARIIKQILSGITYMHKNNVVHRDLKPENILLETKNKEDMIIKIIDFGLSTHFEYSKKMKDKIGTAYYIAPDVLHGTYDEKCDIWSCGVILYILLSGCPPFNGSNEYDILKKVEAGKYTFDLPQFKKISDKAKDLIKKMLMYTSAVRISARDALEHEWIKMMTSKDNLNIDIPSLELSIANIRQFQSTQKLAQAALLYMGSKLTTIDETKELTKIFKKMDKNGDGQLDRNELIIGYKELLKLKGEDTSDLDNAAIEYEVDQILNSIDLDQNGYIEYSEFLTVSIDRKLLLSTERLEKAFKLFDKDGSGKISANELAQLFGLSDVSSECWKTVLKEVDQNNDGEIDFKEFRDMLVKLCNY

Protein kinase 7 (PK7), Plasmodium falciparum 3D7 (PF3D7_0213400), sequence (Q7YTF7 1-343): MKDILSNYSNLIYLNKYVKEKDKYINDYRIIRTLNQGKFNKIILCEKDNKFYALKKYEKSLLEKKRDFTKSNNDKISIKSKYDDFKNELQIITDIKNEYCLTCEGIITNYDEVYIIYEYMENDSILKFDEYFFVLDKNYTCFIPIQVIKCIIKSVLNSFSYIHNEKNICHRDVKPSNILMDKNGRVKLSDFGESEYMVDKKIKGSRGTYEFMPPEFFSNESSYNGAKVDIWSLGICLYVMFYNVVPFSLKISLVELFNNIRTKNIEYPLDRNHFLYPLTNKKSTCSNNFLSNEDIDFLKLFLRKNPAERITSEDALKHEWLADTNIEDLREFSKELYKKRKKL
Calcium-dependent protein kinase 1 (Plasmodium falciparum (isolate 3D7)), sequence (P62344 whole entry, looked up): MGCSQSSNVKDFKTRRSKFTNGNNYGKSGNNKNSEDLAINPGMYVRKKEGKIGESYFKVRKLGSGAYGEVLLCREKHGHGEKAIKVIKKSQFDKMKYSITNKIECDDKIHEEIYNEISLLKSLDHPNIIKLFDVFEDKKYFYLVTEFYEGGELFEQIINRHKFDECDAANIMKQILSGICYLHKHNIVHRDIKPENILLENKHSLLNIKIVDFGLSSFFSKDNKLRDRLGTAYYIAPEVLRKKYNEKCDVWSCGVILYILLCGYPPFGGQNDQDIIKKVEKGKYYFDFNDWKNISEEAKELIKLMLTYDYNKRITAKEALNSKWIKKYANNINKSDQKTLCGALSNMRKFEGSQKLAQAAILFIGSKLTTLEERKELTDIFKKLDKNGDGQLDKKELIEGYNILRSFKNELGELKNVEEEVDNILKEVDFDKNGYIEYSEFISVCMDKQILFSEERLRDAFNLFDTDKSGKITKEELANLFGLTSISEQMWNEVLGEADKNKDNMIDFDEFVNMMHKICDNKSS
Plasmodium falciparum protein kinase 6 (PK6, PF3D7_1337100), sequence (Q8IDW1 1-305): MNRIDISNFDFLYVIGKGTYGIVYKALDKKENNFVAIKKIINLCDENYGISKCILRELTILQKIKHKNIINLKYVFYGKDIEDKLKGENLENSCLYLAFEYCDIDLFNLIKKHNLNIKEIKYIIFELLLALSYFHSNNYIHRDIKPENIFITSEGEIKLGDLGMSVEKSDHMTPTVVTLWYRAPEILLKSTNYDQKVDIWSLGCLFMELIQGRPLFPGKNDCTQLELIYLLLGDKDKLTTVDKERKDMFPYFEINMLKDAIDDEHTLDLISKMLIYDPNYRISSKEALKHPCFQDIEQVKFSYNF
L-lactate dehydrogenase (Plasmodium falciparum (isolate CDC / Honduras)), sequence (Q27743 whole entry, looked up): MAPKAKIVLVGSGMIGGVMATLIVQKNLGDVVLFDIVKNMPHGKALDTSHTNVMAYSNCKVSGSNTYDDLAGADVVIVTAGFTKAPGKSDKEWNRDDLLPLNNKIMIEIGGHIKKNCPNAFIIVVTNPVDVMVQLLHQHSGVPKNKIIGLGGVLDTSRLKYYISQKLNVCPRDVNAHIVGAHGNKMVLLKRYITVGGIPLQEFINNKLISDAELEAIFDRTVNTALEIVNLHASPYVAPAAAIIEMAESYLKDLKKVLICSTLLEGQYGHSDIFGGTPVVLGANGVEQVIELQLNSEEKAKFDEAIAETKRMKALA

O=C(Nc1cccc(CN2CCCN(Cc3cccc(Cl)c3)CC2)c1)c1ccc(Cl)c(Cl)c1
inactive: growth inhibition [1] 17% | inhibition [2] 18% | inhibition [3] -1% | outcome [5] | outcome [6] | outcome [7] | outcome [8]
active: growth inhibition [4] 89%

O=[N+]([O-])c1ccc(Nc2nc(NCc3ccccc3)nc(NN=Cc3ccccc3[N+](=O)[O-])n2)cc1
inactive: inhibition [2] 18% | inhibition [3] -9% | outcome [5] | outcome [6] | outcome [7] | outcome [8]
active: growth inhibition [1] 99% | growth inhibition [4] 101%

COc1ccc(Nc2nc(C)cc(NC3CCCC3)n2)cc1
active: growth inhibition [1] 59% | growth inhibition [4] 98%
inactive: inhibition [2] 34% | inhibition [3] 0% | outcome [5] | outcome [6] | outcome [7] | outcome [8]

CCNc1cc(C(=O)N[C@@H](Cc2ccccc2)[C@H](O)CNCCc2ccccc2)cc(N2CCCCS2(=O)=O)c1
active: growth inhibition [1] 91% | growth inhibition [4] 98%
inactive: inhibition [2] 14% | inhibition [3] 7% | outcome [5] | outcome [6] | outcome [7] | outcome [8]

O=c1cc(N2CCNCC2)c(Cl)nn1Cc1ccc(NS(=O)(=O)c2ccc(Oc3ccccc3)cc2)cc1
inactive: growth inhibition [1] -5% | inhibition [2] 3% | inhibition [3] -6% | outcome [5] | outcome [6] | outcome [7] | outcome [8]
active: growth inhibition [4] 102%

O=C(NCCCCN1CCC(c2ccc([N+](=O)[O-])cc2)CC1)c1ccc(NC(=O)c2ccc(Cl)cc2)cc1
inactive: inhibition [2] 15% | inhibition [3] 2% | outcome [5] | outcome [6] | outcome [7] | outcome [8]
active: growth inhibition [1] 55% | growth inhibition [4] 100%

COc1ccc2nccc(NC(=O)CNCc3ccc(-c4ccccc4)cc3)c2c1
active: growth inhibition [4] 101%
inactive: growth inhibition [1] 35% | inhibition [2] 11% | inhibition [3] -4% | outcome [5] | outcome [6] | outcome [7] | outcome [8]

COC(=O)c1cccc(CNCc2cccc(-c3cccc(-c4nc5ccc(F)cc5[nH]4)c3)c2)c1
inactive: inhibition [2] 27% | inhibition [3] 1% | outcome [5] | outcome [6] | outcome [7] | outcome [8]
active: growth inhibition [1] 52% | growth inhibition [4] 101%

COC(=O)C(=C(C)C)N1C(=O)[C@@H](NC(=O)OCc2ccccc2)[C@H]1SS[C@@H]1[C@H](NC(=O)OCc2ccccc2)C(=O)N1C(C(=O)OC)=C(C)C
active: growth inhibition [1] 96% | growth inhibition [4] 97%
inactive: inhibition [2] 18% | inhibition [3] -5% | outcome [5] | outcome [6] | outcome [7] | outcome [8]

CCN(CCN(C)C)Cc1ccc(-c2ccc(NS(=O)(=O)c3cccc4cccnc34)cc2)cc1
inactive: inhibition [2] 16% | inhibition [3] 1% | outcome [5] | outcome [6] | outcome [7] | outcome [8]
active: growth inhibition [1] 57% | growth inhibition [4] 91%

Cc1onc(-c2c(Cl)cccc2Cl)c1C(=O)N1CCc2cc3nccc(N4CCN5CCC[C@H]5C4)c3cc21
inactive: inhibition [2] 3% | inhibition [3] -5% | outcome [5] | outcome [6] | outcome [7] | outcome [8]
active: growth inhibition [1] 58% | growth inhibition [4] 101%

CN1CCN(c2ccc(-c3nc4c(C(N)=O)c(OCc5cc(Cl)cc(Cl)c5)ccc4[nH]3)cc2)CC1
active: growth inhibition [1] 85% | growth inhibition [4] 100%
inactive: inhibition [2] 45% | inhibition [3] -2% | outcome [5] | outcome [6] | outcome [7] | outcome [8]

N#Cc1ccc(NC(=NCc2ccc(Cl)cc2Cl)Nc2cccc(Cl)c2Cl)c(O)c1
inactive: inhibition [2] 3% | inhibition [3] -6% | outcome [5] | outcome [6] | outcome [7] | outcome [8]
active: growth inhibition [1] 75% | growth inhibition [4] 97%

S=C(NCCCCCN1CCC(c2c[nH]c3ccccc23)CC1)Nc1cc(Cl)cc(Cl)c1
active: growth inhibition [4] 100%
inactive: growth inhibition [1] 35% | inhibition [2] 25% | inhibition [3] -4% | outcome [5] | outcome [6] | outcome [7] | outcome [8]

O=c1cc(NCCC2CC=CCN2Cc2ccc(Cl)c(Cl)c2)[nH]c2ccccc12 (stereo not given)
inactive: inhibition [2] 7% | inhibition [3] 4% | outcome [5] | outcome [6] | outcome [7] | outcome [8]
active: growth inhibition [1] 77% | growth inhibition [4] 94%

c1cc(-c2ccc(CN3CCCCC3)cc2)cc(-c2nc3ccccc3[nH]2)c1
active: growth inhibition [1] 79% | growth inhibition [4] 101%
inactive: inhibition [2] 39% | inhibition [3] 5% | outcome [5] | outcome [6] | outcome [7] | outcome [8]

C[C@@H]1CN(c2cnn(Cc3cccc(NC(=O)Nc4cccc(C(F)(F)F)c4)c3)c(=O)c2Cl)C[C@H](C)N1
inactive: inhibition [2] 19% | inhibition [3] -4% | outcome [5] | outcome [6] | outcome [7] | outcome [8]
active: growth inhibition [1] 74% | growth inhibition [4] 96%

CCOc1cc(C)ccc1N(C1CCN(CCCCNC(=O)c2ccc(-c3ccc(C(F)(F)F)cc3)cc2)CC1)S(=O)(=O)c1ccccc1
active: growth inhibition [1] 85% | growth inhibition [4] 88%
inactive: inhibition [2] 14% | inhibition [3] -4% | outcome [5] | outcome [6] | outcome [7] | outcome [8]

CC(=O)c1cccc(Nc2nc3c(C#N)c(OCc4cc(Cl)cc(Cl)c4)ccc3[nH]2)c1
inactive: growth inhibition [1] 45% | inhibition [2] 29% | inhibition [3] 0% | outcome [5] | outcome [6] | outcome [7] | outcome [8]
active: growth inhibition [4] 86%

CC(=O)Nc1ccc([N+](=O)[O-])c2c(Br)cccc12
inactive: growth inhibition [1] -1% | inhibition [2] -3% | inhibition [3] -4% | outcome [5] | outcome [6] | outcome [7] | outcome [8]
active: growth inhibition [4] 100%

O=C(NCC1CCN(Cc2ccc3c(c2)OCCO3)C1)c1cc(-c2ccccc2F)cs1 (stereo not given)
active: growth inhibition [4] 95%
inactive: growth inhibition [1] -1% | inhibition [2] 18% | inhibition [3] 4% | outcome [5] | outcome [6] | outcome [7] | outcome [8]

COc1ccc(CN(C)CCCc2ccc(NC(=O)c3cccc4c(=O)c5ccccc5[nH]c34)cc2)cc1OC
inactive: inhibition [3] -1% | outcome [5] | outcome [6] | outcome [7] | outcome [8]
active: growth inhibition [1] 54% | inhibition [2] 77% | growth inhibition [4] 99%

CCCC(=O)NC(NC(=S)Nc1ccc([N+](=O)[O-])cc1)C(Cl)(Cl)Cl (stereo not given)
inactive: growth inhibition [1] 14% | inhibition [2] 10% | inhibition [3] 4% | outcome [5] | outcome [6] | outcome [7] | outcome [8]
active: growth inhibition [4] 93%

O=C(NCc1ccccc1)c1ccc(C(=O)NCC2CNCCO2)cc1 (stereo not given)
active: growth inhibition [4] 92%
inactive: growth inhibition [1] -1% | inhibition [2] 4% | inhibition [3] -4% | outcome [5] | outcome [6] | outcome [7] | outcome [8]

O=C(Nc1cccc(CN2CCCN(Cc3cccc(O)c3)CC2)c1)c1ccc2ccccc2c1
active: growth inhibition [4] 97%
inactive: growth inhibition [1] 42% | inhibition [2] 21% | inhibition [3] -4% | outcome [5] | outcome [6] | outcome [7] | outcome [8]

CCCCc1cc(NC2CCN(C)CC2)nc(Nc2ccccc2)n1
inactive: growth inhibition [1] 29% | inhibition [2] 7% | inhibition [3] -2% | outcome [5] | outcome [6] | outcome [7] | outcome [8]
active: growth inhibition [4] 103%

NC(N)=NN=Cc1cc([N+](=O)[O-])ccc1Sc1ccccc1CO
active: growth inhibition [4] 84%
inactive: growth inhibition [1] -1% | inhibition [2] 25% | inhibition [3] -2% | outcome [5] | outcome [6] | outcome [7] | outcome [8]

CCN(CC)CCNc1ccnc2[nH]c3ccc(C)cc3c12
active: growth inhibition [1] 81% | growth inhibition [4] 102%
inactive: inhibition [2] 9% | inhibition [3] -3% | outcome [5] | outcome [6] | outcome [7] | outcome [8]

N#Cc1ccc2nc(-c3ccccc3)[nH]c2c1
inactive: growth inhibition [1] 1% | inhibition [2] 7% | inhibition [3] -1% | outcome [5] | outcome [6] | outcome [7] | outcome [8]
active: growth inhibition [4] 95%

O=C1Nc2cccc3c2C1(CCCCCN1CCC(c2c[nH]c4ccncc24)CC1)CCC3 (stereo not given)
active: growth inhibition [4] 95%
inactive: growth inhibition [1] 3% | inhibition [2] 8% | inhibition [3] 6% | outcome [5] | outcome [6] | outcome [7] | outcome [8]

Cc1ccc(NC(=O)c2ccc(CN3CCCN(Cc4cccc(O)c4)CC3)cc2)cc1F
active: growth inhibition [4] 97%
inactive: growth inhibition [1] 31% | inhibition [2] 48% | inhibition [3] -2% | outcome [5] | outcome [6] | outcome [7] | outcome [8]

CCN(C)CCCn1c(N(C)C)nc2cc(-n3cnc4cc(-c5ccc(Cl)cc5)sc4c3=O)ccc21
active: inhibition [2] 83% | growth inhibition [4] 80%
inactive: growth inhibition [1] 12% | inhibition [3] 5% | outcome [5] | outcome [6] | outcome [7] | outcome [8]

CN(C)CCNc1ncnc2c1[nH]c1ccc(Cl)cc12
active: growth inhibition [4] 100%
inactive: growth inhibition [1] 8% | inhibition [2] 7% | inhibition [3] 4% | outcome [5] | outcome [6] | outcome [7] | outcome [8]

Cc1cc(N[C@@H](Cc2ccccc2)C(=O)Nc2ccccc2)nc(NCCc2ccccc2)n1
active: growth inhibition [1] 87% | growth inhibition [4] 101%
inactive: inhibition [2] 8% | inhibition [3] 3% | outcome [5] | outcome [6] | outcome [7] | outcome [8]

CC(C)c1ccc(OCCCON2C(N)=NC(N)=NC2(C)C)cc1
inactive: inhibition [3] 0% | outcome [5] | outcome [6] | outcome [7] | outcome [8]
active: growth inhibition [1] 97% | inhibition [2] 69% | growth inhibition [4] 93%

CC(C)CCNCc1c(O)ccc2ccccc12
inactive: inhibition [2] 9% | inhibition [3] 2% | outcome [5] | outcome [6] | outcome [7] | outcome [8]
active: growth inhibition [1] 51% | growth inhibition [4] 95%

COc1ccc2nccc([C@@H](O)CN3CCC(NC(=O)/C=C/c4cc(F)cc(NC(C)=O)c4)CC3)c2c1
active: growth inhibition [4] 97%
inactive: growth inhibition [1] 49% | inhibition [2] 7% | inhibition [3] 5% | outcome [5] | outcome [6] | outcome [7] | outcome [8]

O=C(Nc1cccc(CN2CCCN(Cc3ccc4c(c3)OCO4)CC2)c1)c1ccc(-c2ccccc2)cc1
inactive: growth inhibition [1] 19% | inhibition [2] 48% | inhibition [3] -10% | outcome [5] | outcome [6] | outcome [7] | outcome [8]
active: growth inhibition [4] 90%

CC(C)Cc1nc2nc(N)nc(N)c2cc1C(C)C
active: inhibition [2] 67% | growth inhibition [4] 96%
inactive: growth inhibition [1] 3% | inhibition [3] 4% | outcome [5] | outcome [6] | outcome [7] | outcome [8]

CC(C)C1=C[C@H]2C[C@]3(C4OCCO4)[C@@H]4CC[C@@H](C)[C@H]4C[C@@]2(COCc2cccc(C#N)c2)[C@]13C(=O)OC(c1ccccc1)c1ccccc1
active: growth inhibition [1] 92% | growth inhibition [4] 88%
inactive: inhibition [2] -5% | inhibition [3] 8% | outcome [5] | outcome [6] | outcome [7] | outcome [8]
